In the supplement of paper PMC6555819:

Legend:
Assay in all cases: PBM binding z-score (relative to random genomic background probes); higher = stronger binding; sequences stand for … in GC…GCGATTGACAGCGTAGAATGAAGG
[1] = test system: PPARg:RXRa IVT, anti-PPARg (NR concentration 270 nM, RXRa partner concentration 90 nM)
Procedure, shortened: (§1)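 Probes were double-stranded and carried 34-nt variable regions with direct-repeat seeds, single-nucleotide variants, half-site ablations and random human genomic background sequences, printed on custom Agilent 4×180K protein-binding microarrays. Arrays were incubated 1 h with ligand-free nuclear receptor dimers in PBS pH 7.4, 2% milk, 0.02% Triton X-100, 1 mM DTT, 0.2 mg/mL BSA and 0.4 mg/ml salmon testes DNA. Antibodies against each partner (one per run) detected binding, and scanned fluorescence was regression-normalized. Binding z-scores use the random background probes as reference.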

[2] = test system: PPARg DBDmut:RXRa IVT, anti-PPARg (DBD mutation: PPARg1 K132A/R137A, NR concentration 270 nM, RXRa partner concentration 90 nM)
Procedure, shortened: as §1

[3] = test system: PPARg DBDmut IVT, anti-PPARg (DBD mutation: PPARg1 K132A/R137A, NR concentration 270 nM)
Procedure, shortened: as §1

[4] = test system: PPARg homodimer (NR concentration 180 nM)
Procedure, shortened: as §1

[5] = test system: PXR:RXRa (NR concentration 270 nM, RXRa partner concentration 90 nM)
Procedure, shortened: as §1

[6] = test system: PXR homodimer (NR concentration 270 nM)
Procedure, shortened: as §1

[7] = test system: RARa:RXR (NR concentration 270 nM, RXRa partner concentration 90 nM)
Procedure, shortened: as §1

[8] = test system: RARa homodimer (NR concentration 270 nM)
Procedure, shortened: as §1

[9] = test system: RARb homodimer (NR concentration 270 nM)
Procedure, shortened: as §1

[10] = test system: RARb:RXRa (NR concentration 270 nM, RXRa partner concentration 90 nM)
Procedure, shortened: as §1

| Sequence | PBM binding z-score [1] | PBM binding z-score [2] | PBM binding z-score [3] | PBM binding z-score [4] | PBM binding z-score [5] | PBM binding z-score [6] | PBM binding z-score [7] | PBM binding z-score [8] | PBM binding z-score [9] | PBM binding z-score [10] |
| --- | --- | --- | --- | --- | --- | --- | --- | --- | --- | --- |
| ATCGAAAGGTCAACGAGGTGAGTATACACCGTTT | 5.68 | 2.78 | 3.38 | 5.17 | 6 | 5.16 | 6.61 | 3.85 | 5.51 |  |
| AATACAGGGTGACTAGGCCAGAGTAGGTACGAAT | 3.48 | 1.24 | 0.872 | 0.246 | 0.11 | 0.336 | 0.341 | 0.259 | 0.729 | 0.856 |
| AGAATGAGGTTAAGTTCAGGGAAACAGAATACAT | 3.33 | 1.62 | 0.811 | 1.08 | 3.31 | 1.91 | 3.03 | 0.895 | 2.6 | 3.17 |
| TCTTGTAGATCAATAGAAGTTAAGAAAGTGCGCT | 0.217 | 0.211 | 1.07 | 0.551 | 0.615 | 0.29 | 0.734 | 0.368 | -0.511 | 0.0854 |
| TAGCCTAGGTTATGGGCCAGTATACCACGCGAAC | 0.996 | -0.249 | -0.26 | 0.0998 | -0.0911 | -0.214 | 0.27 | -0.107 | 0.24 | 0.734 |
| CCTACTGGGCCAAAGAGGTCATTGATGCCGATAA | 4.34 | -0.355 | -0.682 | 1.81 | 4.81 | 4.26 | 4.39 | 0.256 | 3.65 | 3.07 |
| CGTCAAAGGTCAAAGGTCAGTGAAGAGATGACGG | 6.51 | 2.46 | 1.92 | 4.68 | 7.37 | 1.83 | 9.15 | 3.92 | 6.09 |  |
| CAAACTAGGTCAAAAGGTCAAAGTCCGCTTCCCG | 8.17 | 1.83 | 1.09 | 7.65 | 6.71 | 2.96 |  | 5.47 | 6.38 |  |
| ATCGAAAGGTCGACGAGGTGAGTAAACACCGTTT | 1.85 | 0.135 | 1.17 | 1.63 | 3.05 | 0.324 |  | 0.378 | 2.98 | 3.85 |
| CAAAATAGGTCACAGAGGTCAAAGTCCGTGCGTA | 8.25 | 1.92 | 1.23 | 4.67 | 6.99 | 10.7 | 7.81 | 1.88 | 5.93 |  |
| ATCGAAAGGTCAAGGTGAGTATAGAGAAAGGGAA | 5.43 | 2.02 | 1.2 | 4.09 | 5.13 | 1.19 | 5.85 | 2.51 | 5.32 |  |
| ATCAAAAGGTCGAGGTGAGTATAGAGAAAGGGAA | 2.79 | 1.63 | 1.54 | 2.27 | 2.86 | 1.09 |  | 1.57 | 3.28 | 4.53 |
| TCTAGTCGGTCAAAGGTCACACACTCGAAATGCG | 6.92 | 1.34 | 1.59 | 5.59 | 6.26 | 1.5 |  | 2.61 | 5.22 | 5.34 |
| CCTTAAGGGTCACGAGGTTATAGCACGACGAGCG | 5.81 | 1.74 | 1.89 | 4.47 | 5.46 | 0.279 | 6.79 | 1.6 | 5.02 |  |
| CAAACCAGGTCAAAGGTCAAAGTCGAGCCAACCA | 7.43 | 2.48 | 1.06 | 4.04 |  | 2.11 | 9.04 | 3.33 | 5.45 | 5.8 |
| CGTCAAAGGTCAGAGAGGTCAGTGAATGCCGAGT | 5.36 | 0.83 | 0.0737 | 5.81 | 6.7 | 12.3 |  | 5.86 | 6.19 |  |
| GCTGCGAGGTCAACTGATGGTCAGCTAAAGCTCG | 4.26 | 0.48 | -0.29 | 3.57 | 5.49 | 0.673 | 5.93 | 0.38 | 4.83 |  |
| CGTCAAAGGTCAATGCTAGGTCAGTGAAAGCATT | 6.13 | 2.05 | 0.936 | 5.64 | 5.96 | 1.66 | 6.85 | 2.5 | 5.56 |  |
| CCGACGGGGGCAAAGGTTACCATACTCAGTACGA | 5.25 | 2.34 | 3.31 | 2.4 | 5.31 | 0.704 |  | 0.677 | 3.21 | 3.84 |
| CGTCAAAGGTCAAGGTAACGTAACAGAAAGCAGC | 6.15 | 3.88 | 3.1 | 4.75 | 5.33 | 0.602 | 6.56 | 2.85 | 5.16 |  |
| GGAACGAGGTCAAGTTGATAGCAGAGTTTGATGG | 6.52 | 2.59 | 0.598 | 3.81 | 5.86 | 2.91 | 5.81 | 2.1 | 4.59 |  |
| CAAACCAGGTCACAGAGGTCAAAGTCCGTGCGTA | 7.43 | 3.56 | 2.74 | 5.78 | 7.23 | 14.2 |  | 4.25 | 5.56 | 5.41 |
| CCTCGGAGGACAGAAGGTCAAAGCTGTCCGCTTT | 0.662 | -1.42 | -2.33 | 2.07 | 3.39 | 0.288 |  | 0.206 | 4.26 | 3.74 |
| AGAATGGGGTTATACGTAGATCAGGGAAGAAAGT | 2.95 | 2.51 | 1.53 | 1.86 | 2.56 | 1.48 |  | 1.54 | 1.67 | 1.93 |
| CAAAATAGGTCACCGGAAGGTCAAAGTCCGCATG | 8.01 | 1.87 | 1.44 | 8.87 | 6.56 | 1.96 | 8.2 | 4.27 | 5.89 |  |
| CGTCCAAGGTCACGGTCAGTGAAAGAGACTCGAA | 5.66 | 1.95 | 0.958 | 4.68 | 4.93 | 0.843 | 6.25 | 2.14 | 4.71 |  |
| TGTCAAAGTTCAAAGGTGACGTAAGTATCCACAC | 5.07 | 1.7 | 1.53 | 5.33 | 6.34 | 5.43 |  | 2.52 | 4.05 | 5.36 |
